From PubChem BioAssay AID2240 (Broad Institute, 2010)
The whole screen tested about 37,000 compounds, of which about 100 (0.27%) were called active. This is one part of a sample in which actives are shown more often than they occur. Rule as the data show it: active = inhibition above about 85%; inconclusive = no clear call, values can overlap the other calls; inactive = below about 68%.

assay: inhibitors of MITF, primary screen, MITF inhibitor project, cell-based, luminescence (AID 2240); conditions: TRPM1 promoter luciferase, 24 h, active compounds read high, concentration not given here;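 also: human melanocyte line stably carrying TRPM1 promoter luciferase reporter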

| Structure (SMILES) | inhibition |
| --- | --- |
| c1ccc2c(c1)[I+]c1ccccc1-2 | 90% (active) |
| Cc1ncsc1CCCl | -1.18% (inactive) |
| C[C@H]1CCC/C=C/C2C[C@H](O)C[C@H]2[C@H](O)/C=C\C(=O)O1 (stereo not given in full) | 108% (active) |
| CN[C@@H]1C[C@H]2O[C@@](C)([C@@H]1OC)n1c3ccccc3c3c4c(c5c6ccccc6n2c5c31)C(=O)NC4 | 106% (active) |
| COc1ccc2[nH]cc(CCNCc3ccc(Br)cc3)c2c1 | -13.8% (inactive) |
| COc1ccccc1N1C(=O)NC(=O)C(CCc2ccncc2)(Cc2cccc3ccccc23)C1=O (stereo not given) | 7.09% (inactive) |
| CCCN(C/C=C/I)C1CCc2ccc(O)cc2C1 (stereo not given) | -11.9% (inactive) |
| c1cncc(CNCCc2c[nH]c3ccccc23)c1 | 1.76% (inactive) |
| CC(C)c1c(CN(C)C(C)Cc2ccccc2)n(C)n(-c2ccccc2)c1=O (stereo not given) | 20.5% (inactive) |
| CCCCC/C=C\C/C=C\C/C=C\CCCCCCC(=O)NCCO | -1.85% (inactive) |
| COC1=CC23CCN(C)[C@H](Cc4cc(OC)c(OC)cc42)C3=CC1=O | 2.51% (inactive) |
| COc1ccc(CNCc2nc3ccccc3c(=O)n2-c2ccc(F)cc2)cc1 | 8.31% (inactive) |
| CN(C)C(=O)Oc1cc(OC(=O)N(C)C)cc(C(O)CNC(C)(C)C)c1 (stereo not given) | -14.7% (inactive) |
| CC=C1CN2C3CC1C1(C(=O)OC)C2CC2(c4ccccc4N(C)C32)C1O (stereo not given) | 4.01% (inactive) |
| C[C@H]1O[C@@H](O[C@H]2CC[C@]3(CO)C4CC[C@]5(C)[C@@H](C6=CC(=O)OC6)CC[C@]5(O)[C@@H]4CC[C@H]3C2)[C@H](O)[C@H](O)[C@@H]1O[C@@H]1O[C@H](CO)[C@@H](O)[C@H](O)[C@H]1O (stereo not given in full) | 10.7% (inactive) |
